# Reference: PubChem BioAssay (NCATS)
# Inconclusive results are not listed. Where a call stands in place of a potency, no number is given. Unmarked numbers belong to inactive results. Activity calls are given as the source filed them. The call rests on the fitted dose curve; in most records, active means well fitted curve in the direction sought with a large enough effect; inconclusive means small, poorly fitted or top-dose-only effect, or another doubt; inactive means no such curve, though single readings can be large; an effect the other way counts as inactive or inconclusive.
# Molecular target: Cytochrome P450 3A7 (Homo sapiens) (UniProt P24462)
# Sequence (P24462 whole entry, looked up): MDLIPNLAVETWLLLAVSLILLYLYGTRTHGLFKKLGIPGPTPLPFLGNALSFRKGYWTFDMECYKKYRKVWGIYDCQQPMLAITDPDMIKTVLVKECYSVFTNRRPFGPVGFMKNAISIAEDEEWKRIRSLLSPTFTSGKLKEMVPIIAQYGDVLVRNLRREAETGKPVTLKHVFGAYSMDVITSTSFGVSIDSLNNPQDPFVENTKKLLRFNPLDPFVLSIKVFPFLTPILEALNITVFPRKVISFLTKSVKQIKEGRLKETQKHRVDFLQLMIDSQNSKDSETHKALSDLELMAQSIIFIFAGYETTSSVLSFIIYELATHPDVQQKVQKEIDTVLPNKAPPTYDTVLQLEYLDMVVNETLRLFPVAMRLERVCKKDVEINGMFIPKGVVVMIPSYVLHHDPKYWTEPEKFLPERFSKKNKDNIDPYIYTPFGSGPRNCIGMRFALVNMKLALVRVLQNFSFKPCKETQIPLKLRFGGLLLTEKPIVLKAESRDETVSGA
# Assay: Cytochrome P450 family 3 subfamily A member 7 (CYP3A7) small molecule antagonists: luciferase biochemical qHTS assay (AID 1963596); further: nearly all actives have a fitted effect of over 40% in size
# Conditions: P450-Glo CYP3A7 enzyme luminescence, 1 h; series mostly up to 57.4 µM
# Summary of the method: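 Recombinant CYP3A7 P450-Glo luminescent assay: enzyme-proluciferin substrate mix preincubated with compound 10 min at room temperature, reaction started with NADPH regeneration system for 1 h. Luciferin detected by luminescence; ketoconazole as positive control.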
row,Compound,Potency
1,C=CCN1CCC23c4c5ccc(O)c4O[C@H]2C(=O)CC[C@@]3(O)C1C5 (some centres undefined),inactive
2,CCCCNC(C)(C)[P+](=O)O,inactive
3,NCC(O)c1cccc(O)c1 (centres undefined),inactive
4,CCN1CCN(C(c2ccc(Cl)cc2)c2ccc(Cl)cc2)CC1,inactive
5,O=C(N1CCCCC1Cc1ccccc1)n1cc(-c2ccc(-c3ccccc3)cc2)nn1 (centres undefined),inactive
6,COC(=O)c1ccccc1C(=O)OC,inactive
7,CC(N)Cc1c[nH]c2ccccc12 (centres undefined),inactive
8,O=C(CC1NCCC[C@H]1O)Cn1cnc2cc(Br)c(Cl)cc2c1=O (some centres undefined),inactive
9,Cc1ccccc1CN1CCC(N2CCC(n3c(=O)[nH]c4ccccc43)CC2)CC1,inactive
10,CCOCCOC(C)=O,inactive
11,CCCCc1ccc(C(=O)O)nc1,inactive
12,C[C@H](NC(=O)Cc1cc(F)cc(F)c1)C(=O)N[C@@H]1N=C(c2ccccc2)c2ccccc2N(C)C1=O,inactive
13,OCCCCC#Cc1cncc(OC[C@@H]2CCN2)c1,inactive
14,CN(C)CCc1c[nH]c2ccc(CN3CCN(C)S3(=O)=O)cc12,inactive
15,O=C(N[C@@H]1N=C(c2ccccc2F)c2cccc3c2N(CC3)C1=O)c1cc2ccccc2[nH]1,inactive
16,CCCCCCn1c(=O)c(C(=O)Nc2ccc(C(=O)OCCC)cc2)c(O)c2ccccc21,inactive
17,NC1(c2ccccc2)CCCCC1,inactive
18,CC(C)(N)Cc1ccccc1,inactive
19,Cc1c(Cl)cccc1S(=O)(=O)Nc1nc(CC(=O)N2CCN(C)CC2)cs1,inactive
20,CNC(C)[C@@H](O)c1ccc(O)cc1 (some centres undefined),inactive

row,Compound,Potency
1,CCCCCCCCOC(=O)c1ccccc1C(=O)OCCCCCCCC,inactive
2,CCN(CC)N(O)N=O,inactive
3,O=[As]O[As]=O (centres undefined),inactive
4,CCCCNCC(O)c1ccc(O)cc1 (centres undefined),inactive
5,C#CC(C)(O)CC (centres undefined),inactive
6,CCOC(=O)c1ccccc1C(=O)OCC,inactive
7,c1ccc([C@@H]2C[C@H]2NC2CCNCC2)cc1,inactive
8,O=C(N1CCOCC1)N1CCN(c2ccc(Cl)cc2)CC1,inactive
9,CC(C)C(Br)C(=O)NC(N)=O (centres undefined),inactive
10,NCCCCCNC1(c2ccccc2)CCCCC1,inactive
11,NCCS[As](SCCN)c1ccc(Nc2nc(N)nc(N)n2)cc1,inactive
12,CCNCC(O)c1cccc(O)c1 (centres undefined),inactive
13,CCNC(C)Cc1cccc(C(F)(F)F)c1 (centres undefined),inactive
14,COc1ccc(OC)c(C(O)C(C)N)c1 (centres undefined),inactive
15,CN1C2CCC1CC(OC(=O)N1Cc3ccccc3NC1=O)C2 (centres undefined),inactive
16,N#Cc1cn([C@@H]2O[C@H](CO)[C@H](O)[C@@H]2O)c2ncnc(N)c12,inactive
17,CN(Cc1cccc(-c2ccncc2)c1)C(=O)Oc1ccc(-c2ccc(C(N)=O)cc2)cc1,inactive
18,COc1cc(N2CCN(C)CC2)ccc1N,inactive
19,C=CCC1(CC(C)C)C(=O)NC(=O)NC1=O,inactive

# Tested on: not listed separately
# Assay: Viability qHTS for spleen associated tyrosine kinase inhibitor (SYKi) naive MV4-11 cells (AID 1963823); further: nearly all actives have a fitted effect of over 40% in size
# Conditions: MV4-11 AML viability, CellTiter-Glo luminescence, 72 h; series mostly up to 45 µM
# Summary of the method: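 SYKi-naive MV4-11 AML cells, 500 per well, were exposed to library compounds for 72 hr at 37 C, 5% CO2. Viability was then read by CellTiter-Glo luminescence after 10 min at room temperature.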
Compound,Potency,viability (% of control)
CC(N)Cc1c[nH]c2ccccc12 (centres undefined),inactive,
CCCCCCn1c(=O)c(C(=O)Nc2ccc(C(=O)OCCC)cc2)c(O)c2ccccc21,,62.6% [at 9.25 µM]
Cc1c(Cl)cccc1S(=O)(=O)Nc1nc(CC(=O)N2CCN(C)CC2)cs1,inactive,
c1ccc([C@@H]2C[C@H]2NC2CCNCC2)cc1,inactive,
CC(C)C(Br)C(=O)NC(N)=O (centres undefined),inactive,
CN1C2CCC1CC(OC(=O)N1Cc3ccccc3NC1=O)C2 (centres undefined),inactive,

# Tested on: not listed separately
# Assay: Viability qHTS for spleen associated tyrosine kinase inhibitor (SYKi) drug resistant MV4-11 cells (AID 1963824); further: nearly all actives have a fitted effect of over 35% in size
# Conditions: SYKi-resistant MV4-11 viability, CellTiter-Glo, 72 h; series mostly up to 45 µM
# Summary of the method: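 SYK inhibitor-resistant MV4-11 AML cells, 500 per well, added to predispensed compounds and incubated 72 hr at 37 C, 5% CO2. Viability measured by CellTiter-Glo luminescence after 10 min at room temperature.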
Compound,Potency,"viability, % of control"
CC(N)Cc1c[nH]c2ccccc12 (centres undefined),inactive,
CCCCCCn1c(=O)c(C(=O)Nc2ccc(C(=O)OCCC)cc2)c(O)c2ccccc21,,83.2% [at 9.25 µM]
Cc1c(Cl)cccc1S(=O)(=O)Nc1nc(CC(=O)N2CCN(C)CC2)cs1,inactive,
CN1C2CCC1CC(OC(=O)N1Cc3ccccc3NC1=O)C2 (centres undefined),inactive,
